According to PubChem BioAssay (NCATS):
Records with an inconclusive call do not appear. Where a call stands in place of a potency, no number is given. Values without a mark were called inactive. The source made the active and inactive calls. Calls come from the whole dose curve; as a rule, active = well fitted cell-killing curve with a large enough effect; inconclusive = small, poorly fitted or top-dose-only effect, or effect the other way; inactive = no such curve, though single readings can be large or run the other way.

What was measured:
[1] = Quantitative High-Throughput drug screen in 47 multiple myeloma cell lines against the NCATS MIPE library collection: OPM1_PLB cell viability assay (AID 1918989); note: nearly all actives have a fitted effect of over 40% in size
Procedure, shortened: (§1)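 Viability after 48 h drug exposure was measured as ATP-dependent luminescence. Cells, 500 per well, sat at 37 °C under 5% CO2; DMSO wells set 100%, media-only wells 0%.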

[2] = Quantitative High-Throughput drug screen in 47 multiple myeloma cell lines against the NCATS MIPE library collection: U266_ATCC cell viability assay (AID 1919864); note: nearly all actives have a fitted effect of over 35% in size
Procedure, shortened: as §1

[3] = Quantitative High-Throughput drug screen in 47 multiple myeloma cell lines against the NCATS MIPE library collection: XG6_PLB cell viability assay (AID 1919865); note: nearly all actives have a fitted effect of over 40% in size
Procedure, shortened: as §1

[4] = Quantitative High-Throughput drug screen in 47 multiple myeloma cell lines against the NCATS MIPE library collection: PE2_PLB cell viability assay (AID 1919869); note: nearly all actives have a fitted effect of over 35% in size
Procedure, shortened: as §1

[5] = Quantitative High-Throughput drug screen in 47 multiple myeloma cell lines against the NCATS MIPE library collection: PCM6_Riken cell viability assay (AID 1919870); note: nearly all actives have a fitted effect of over 30% in size
Procedure, shortened: as §1

[6] = Quantitative High-Throughput drug screen in 47 multiple myeloma cell lines against the NCATS MIPE library collection: RPMI8226_ATCC cell viability assay (AID 1919871); note: nearly all actives have a fitted effect of over 30% in size
Procedure, shortened: as §1

[7] = Quantitative High-Throughput drug screen in 47 multiple myeloma cell lines against the NCATS MIPE library collection: KMS11_JCRBsus cell viability assay (AID 1919873); note: nearly all actives have a fitted effect of over 50% in size
Procedure, shortened: as §1

[8] = Quantitative High-Throughput drug screen in 47 multiple myeloma cell lines against the NCATS MIPE library collection: KMS28BM_JCRB cell viability assay (AID 1919874); note: nearly all actives have a fitted effect of over 35% in size
Procedure, shortened: as §1

[9] = Quantitative High-Throughput drug screen in 47 multiple myeloma cell lines against the NCATS MIPE library collection: XG1_PLB cell viability assay (AID 1919866); note: nearly all actives have a fitted effect of over 35% in size
Procedure, shortened: as §1

[10] = Quantitative High-Throughput drug screen in 47 multiple myeloma cell lines against the NCATS MIPE library collection: VP6_DJ cell viability assay (AID 1919867); note: nearly all actives have a fitted effect of over 40% in size
Procedure, shortened: as §1

[11] = Quantitative High-Throughput drug screen in 47 multiple myeloma cell lines against the NCATS MIPE library collection: SKMM1_PLB cell viability assay (AID 1919863); details: SKMM1 myeloma viability, CellTiter-Glo ATP, 48 h; viability: stronger effect = lower value; note: nearly all actives have a fitted effect of over 35% in size; for viability: series mostly up to about 46 µM
Procedure, shortened: as §1

[12] = Quantitative High-Throughput drug screen in 47 multiple myeloma cell lines against the NCATS MIPE library collection: OPM2_DSMZ cell viability assay (AID 1919872); note: nearly all actives have a fitted effect of over 30% in size
Procedure, shortened: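 qHTS of the MIPE 4.0 collection: 500 myeloma cells/well, 48 h drug exposure at 37C in 5% CO2, then CellTiter-Glo for 5 min at room temperature before luminescence reading.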

[13] = Quantitative High-Throughput drug screen in 47 multiple myeloma cell lines against the NCATS MIPE library collection: UTMC2_PLB cell viability assay (AID 1919868); note: nearly all actives have a fitted effect of over 55% in size
Procedure, shortened: as §1
Potency is the fitted concentration of half-maximal effect.

SMILES	Potency [1]	Potency [2]	Potency [3]	Potency [4]	Potency [5]	Potency [6]	Potency [7]	Potency [8]	Potency [9]	Potency [10]	viability [11] [%]	Potency [11]	Potency [12]	Potency [13]
Cc1ccnc2c1NC(=O)c1cccnc1N2C1CC1	inactive	16.6 µM (active)	23.5 µM (active)	26.4 µM (active)	26.4 µM (active)	inactive	inactive	inactive						
O=c1cc(O)c(Cl)c[nH]1	inactive	5.9 µM (active)	1.87 µM (active)	inactive	2.96 µM (active)	inactive			3.72 µM (active)	0.132 µM (active)				
CCOC(=O)[C@H](CCc1ccccc1)N[C@H]1CCc2ccccc2N(CC(=O)O)C1=O	16.6 µM (active)	18.7 µM (active)		20.9 µM (active)	20.9 µM (active)	18.7 µM (active)		18.7 µM (active)	18.7 µM (active)	18.7 µM (active)				
O=C(O)CSCC(=O)NC1CCSC1=O (stereo not drawn)	inactive		inactive	inactive	inactive	inactive	inactive	inactive	inactive		130			
COC(=O)Nc1nc2ccc(Sc3ccccc3)cc2[nH]1	1.66 µM (active)			1.18 µM (active)		5.26 µM (active)		0.935 µM (active)		1.05 µM (active)		3.32 µM (active)		
CC(C)(C#N)c1cc(Cn2cncn2)cc(C(C)(C)C#N)c1	inactive		inactive	inactive	inactive	inactive	inactive	inactive	inactive				inactive	
CC1=NN(c2ccccc2)C(=O)C1	inactive		7.43 µM (active)	inactive	inactive	inactive		inactive						
CCn1cc(C(=O)O)c(=O)c2cc(F)c(N3CCNCC3)cc21	inactive			inactive	inactive	inactive		inactive	inactive				inactive	inactive
Cn1nnc2c(C(N)=O)ncn2c1=O	inactive		inactive	inactive	inactive	inactive			inactive					
CCc1cc(C(N)=S)ccn1	inactive		inactive		inactive	inactive	inactive	inactive	inactive					
CC[C@H](NC(C)C)[C@H](O)c1ccc(O)c2[nH]c(=O)ccc12	inactive	inactive	inactive		inactive			inactive	inactive					
CC(C)NCC(O)c1ccc(NS(C)(=O)=O)cc1 (stereo not drawn)	inactive			inactive	inactive		inactive	inactive			159		inactive	inactive
CC(=O)Oc1ccccc1C(=O)Nc1ncc([N+](=O)[O-])s1	24.1 µM (active)			13.6 µM (active)	27 µM (active)	19.1 µM (active)	17.1 µM (active)		30.3 µM (active)			38.2 µM (active)		13.6 µM (active)
COC(c1ccccc1)(c1ccccc1)[C@H](Oc1nc(C)cc(C)n1)C(=O)O	inactive	inactive		inactive	inactive	inactive	inactive	inactive	inactive				inactive	
Cn1c(=O)c2c(ncn2CC(O)CO)n(C)c1=O (stereo not drawn)	inactive		inactive	inactive	inactive	inactive	inactive	inactive					inactive	
CC(C)Cn1cnc2c(N)nc3ccccc3c21		20.9 µM (active)		inactive				14.8 µM (active)		inactive		14.8 µM (active)		
CO[C@@H]1[C@@H](OC(N)=O)[C@@H](O)[C@H](Oc2ccc3c(O)c(NC(=O)c4ccc(O)c(CC=C(C)C)c4)c(=O)oc3c2C)OC1(C)C	5.26 µM (active)			6.62 µM (active)				9.35 µM (active)	5.9 µM (active)					
COc1cc(NS(=O)(=O)c2ccc(N)cc2)nc(OC)n1		inactive	inactive	inactive	inactive	inactive	inactive	inactive	inactive		133		inactive	
O=C(O)c1cn(C2CC2)c2cc(N3CCNCC3)c(F)cc2c1=O		inactive		inactive	inactive	inactive	inactive	inactive	inactive	inactive	166		inactive	
CC(C)C[C@H](NC(=O)[C@H](CCc1ccccc1)NC(=O)CN1CCOCC1)C(=O)N[C@@H](Cc1ccccc1)C(=O)N[C@@H](CC(C)C)C(=O)[C@@]1(C)CO1		0.0047 µM (active)		0.001 µM (active)	0.001 µM (active)	0.0166 µM (active)		0.0053 µM (active)	0.001 µM (active)	0.001 µM (active)		0.0209 µM (active)	0.0166 µM (active)	
CN(Cc1cc(Br)cc(Br)c1N)C1CCCCC1	inactive												inactive	
Cc1ccc(S(=O)(=O)N[C@@H](Cc2ccccc2)C(=O)CCl)cc1		18.7 µM (active)	14.8 µM (active)	10.5 µM (active)	11.8 µM (active)	20.9 µM (active)		11.8 µM (active)	7.43 µM (active)	9.35 µM (active)		18.7 µM (active)		
